Assay results from PubChem BioAssay (NCATS).
Records with an inconclusive call do not appear. A call without a number means that no potency is given here. Calls of active or inactive are those of the source. Calls come from the whole dose curve; as a rule, active = well fitted inhibition curve with a large enough effect; inconclusive = small, poorly fitted or top-dose-only effect; inactive = flat fitted curve, though single readings scatter.

Each compound was assayed against Calcium and integrin-binding protein 1 (Homo sapiens) (UniProt Q99828) (assay: Primary qHTS for Identification of Calcium Integrin Binding Protein 1 (CIB1) Competitor (AID 1508620;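 note: GST tagged CIB1 binding a fluorescein labelled alphaIIb integrin peptide tracer; top concentration of the series differs between compounds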)). Details: CIB1-GST / FITC-alphaIIb peptide fluorescence polarization; series mostly up to 114 µM.
Sequence of Calcium and integrin-binding protein 1 (Homo sapiens) (Q99828 whole entry, looked up): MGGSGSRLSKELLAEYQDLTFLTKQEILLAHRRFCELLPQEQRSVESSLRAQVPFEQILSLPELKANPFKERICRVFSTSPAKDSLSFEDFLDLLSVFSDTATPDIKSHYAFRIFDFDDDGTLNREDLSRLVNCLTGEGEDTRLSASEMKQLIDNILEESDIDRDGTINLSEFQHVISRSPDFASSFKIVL
Summary of the method: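 CIB1-GST (1 uM final) and compound incubated 15 min at room temperature before adding FITC-alphaIIb peptide tracer (100 nM final). Competition for binding read by fluorescence polarization (ex 480, em 540) after another 15 min at room temperature.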
With `CN(C)CCNc1ncnc2ccc(-c3ccc4c(c3)OCO4)cc12` the Potency was “inactive”. For `COc1cc2nc(N3CCN(C)CC3)nc(NCCN(C)C)c2cc1OC`, the Potency was “inactive”. In the case of `CCOC(=O)c1cccc(-n2cccc2/C=C2\NC(=O)N(CC(=O)O)C2=O)c1`, the Potency is reported as “inactive”. In the case of `C=Cc1cc(F)c(S(=O)(=O)N2CCN(S(=O)(=O)c3ccc4c(c3)OCCO4)CC2)cc1F`, the Potency is reported as “inactive”. `O=C(Nc1cccnc1)c1ccco1` was tested, and the Potency was “inactive”. `Cc1ccsc1CN(C)c1ncnc2ccc(-c3ccoc3)cc12` was tested, and the Potency was “inactive”. `COc1ccc([S+](=O)([O-])Nc2ccc(-c3nc4ccccc4[nH]3)cc2)cc1OC` was tested, and the Potency was “inactive”. `Cc1ccc(CNc2ncnc3ccc(-c4oc(-c5ccccc5)nc4C)cc23)o1` was tested, and the Potency was “inactive”. For `CC(=O)Nc1sc2c(c1-c1ccccc1)CCNC2`, the Potency was “inactive”. In the case of `Cc1ccnc(NC(=S)N[C@@H]2CCN(c3cccc(C(F)(F)F)c3)C2)c1`, the Potency is reported as “inactive”. In the case of `COc1cccc(-c2nnc3n2N=C(c2ccccc2OC)CS3)c1`, the Potency is reported as “inactive”. `Cc1cc(NC(=O)Nc2nnc(-c3cccnc3)s2)ccc1F` was tested, and the Potency was “inactive”. `CC(C)(C)CNc1nc(C#N)nc(Nc2ccccc2)n1` was tested, and the Potency was “inactive”. In the case of `O=C1c2ccccc2C(=O)N1c1cccc(=O)[nH]1`, the Potency is reported as “inactive”. In the case of `Cc1ccc(-c2ccc(=O)n(CC(=O)NCCCN(C)C)n2)cc1`, the Potency is reported as “inactive”. `Cc1cc2c(s1)c1cnn(Cc3ccc(C(F)(F)F)cc3F)c(=O)c1n2C` was tested, and the Potency was “inactive”. With `Cc1ccnc(NC(=S)Nc2cccc([S+](=O)([O-])Nc3ccccc3F)c2)c1` the Potency was “inactive”. For `CC(=O)Nc1sc2c(c1-c1cc3ccccc3s1)CCNC2`, the Potency was “inactive”. `Cc1c(P(=S)(c2ccccc2)c2ccccc2)[n+]2ccccc2n1CCCCc1ccccc1` was tested, and the Potency was “inactive”. For `O=C(O)c1ccc2c(c1)C(=O)N([C@H](Cc1ccc(C(F)(F)F)cc1)C(=O)O)C2=O`, the Potency was “inactive”. `O=C(c1ccccc1O)N(Cc1ccccc1)Cc1ccccc1` was tested, and the Potency was “inactive”. With `O=C(Nc1ccc(-c2nc3ccccc3[nH]2)cc1)c1ccc2c(c1)OCCO2` the Potency was “inactive”. With `COc1ccc(C2c3c(ncn(CCN4CCOCC4)c3=N)Oc3ccc4ccccc4c32)cc1` (stereo not given) the Potency was “inactive”. For `Cc1ccc(NS(=O)(=O)c2cc3c(cc2N(C)CCN(C)C)NC(=O)CC3)cc1C`, the Potency was “inactive”. `O=Cc1ccc(N2CCN(S(=O)(=O)c3ccc4c(c3)CC(=O)N4)CC2)cc1` was tested, and the Potency was “inactive”. For `CN(C(=O)Nc1ccc2ccccc2c1)c1nnc(-c2ccncc2)s1`, the Potency was “inactive”. In the case of `CC(C)(C)OC(=O)N1CCN(c2ccc(NCc3ccnc(-c4ccc(C#N)cc4)n3)cc2)CC1`, the Potency is reported as “inactive”. `O=C(Nc1cccc2nn(-c3ccc(F)cc3)cc12)c1ccccn1` was tested, and the Potency was “inactive”. In the case of `Cc1ccc(OCCn2c(CCNC(=O)/C=C/c3ccccc3)nc3ccccc32)cc1`, the Potency is reported as “inactive”. `C/C(=C\c1ccsc1)C1Nc2cccc3cccc(c23)N1` was tested, and the Potency was “inactive”. In the case of `Cc1cccc(C)c1OCc1cccc(C2Nc3ccccc3C(=O)N2Cc2ccco2)c1` (stereo not given), the Potency is reported as “inactive”. `COc1ccc(C2C3=C(N=CN(CCN4CCOCC4)C3N)Oc3ccccc32)cc1OC` (stereo not given) was tested, and the Potency was “inactive”. For `COc1ccc(NC(=O)C(OC(=O)CNC(=O)c2ccccc2)c2ccccc2)cc1Cl` (stereo not given), the Potency was “inactive”. In the case of `COC(=O)c1cccc(-c2noc(-c3ccccc3F)n2)c1`, the Potency is reported as “inactive”. `COC(=O)c1ccc(O)c2ncc(-c3ccc(C(=O)N4CCN(C)CC4)cc3)cc12` was tested, and the Potency was “inactive”. In the case of `Cc1noc(C)c1-c1ccc2ncnc(NCC3CCN(C)CC3)c2c1`, the Potency is reported as “inactive”. With `Cc1nc2ccccn2c1P(=O)(c1ccccc1)c1ccccc1` the Potency was “inactive”. In the case of `CC1=C(C(=O)Nc2ccccc2Cl)C(c2ccccc2Br)N=C(Nc2nc3ccccc3o2)N1` (stereo not given), the Potency is reported as “inactive”. With `Cc1nc(-c2ccccc2)oc1-c1ccc2ncnc(NCc3ncc[nH]3)c2c1` the Potency was “inactive”. With `Cc1c(P(=S)(c2ccccc2)c2ccccc2)[n+]2ccccc2n1CCCc1ccccc1` the Potency was “inactive”.
